Reference: PubChem BioAssay (Tox21)
Inconclusive results are not listed. A number with no mark means an inactive call. The call rests on the fitted dose curve; in most records, active means well fitted inhibition curve with a large enough effect in the signal ratio in the repeat runs (not every such curve was filed as active); inconclusive means weak or mixed curves, or effect the other way; inactive means no such curve, though single readings can be large or run the other way; the % refers to the signal ratio.

Biological target: Bile acid receptor (Homo sapiens) (UniProt Q96RI1)
Sequence (Q96RI1 whole entry, looked up): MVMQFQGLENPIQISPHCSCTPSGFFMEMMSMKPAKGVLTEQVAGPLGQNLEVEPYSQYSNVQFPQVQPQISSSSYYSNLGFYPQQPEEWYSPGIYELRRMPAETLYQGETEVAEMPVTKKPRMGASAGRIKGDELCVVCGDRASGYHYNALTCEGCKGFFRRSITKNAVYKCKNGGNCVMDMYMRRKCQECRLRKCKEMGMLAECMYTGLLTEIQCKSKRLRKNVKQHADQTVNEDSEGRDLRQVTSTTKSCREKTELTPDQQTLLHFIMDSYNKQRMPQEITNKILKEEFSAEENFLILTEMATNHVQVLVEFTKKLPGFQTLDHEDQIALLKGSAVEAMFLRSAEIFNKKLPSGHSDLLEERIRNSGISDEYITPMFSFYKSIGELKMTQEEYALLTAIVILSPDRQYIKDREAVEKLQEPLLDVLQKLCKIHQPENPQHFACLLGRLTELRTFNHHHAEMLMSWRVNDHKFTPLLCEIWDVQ
Experiment: qHTS assay to identify small molecule antagonists of the farnesoid-X-receptor (FXR) signaling pathway (AID 743217)
Details: HEK293T FXR-UAS-bla, beta-lactamase ratio, CDCA-stimulated, 16 h; series mostly up to 62.6 µM; activity change, negative = inhibition: at the top concentration
Source text: U.S. Tox21 Program National Center for Advancing Translational Sciences [NCATS] NIH Chemical Genomics Center [NCGC] U.S. Environmental Protection Agency [EPA] National Institutes of Environmental Health Sciences [NIEHS] National Toxicology Program [NTP] U.S. Food and Drug Administration [FDA] Tox21 Assay Overview: The farnesoid-X-receptor (FXR), a nuclear hormone receptor, is highly expressed in liver, intestine, kidney and adrenal cortex. Natural ligands of FXR are the bile acids (Cholic acid, Chenodeoxy cholic acid etc). FXR is an important regulator of diverse metabolic pathways, including the bile acid homeostasis, lipid and glucose metabolisms. FXR regulates the expression of target genes by binding either as a monomer or as a heterodimer with the retinoid X receptor (RXR). Numerous studies have reported that FXR exerts protective function during cholestasis, diabetes, liver regeneration, and cancer. To identify compounds that inhibit FXR signaling, GeneBLAzer FXR-UAS-bla HEK 293T cell line (Invitrogen, Carlsbad, CA) containing a beta-lactamase reporter gene under the control of a UAS response element was used to screen the Tox21 10K compound library.
Tox21 Assay Protocol Summary: FXR-bla cells were dispensed at 5000 cells/5uL/well in 1536-well black wall/clear bottom plates using a Multidrop Combi (Thermo Fisher Scientific, Waltham, MA) dispenser. After the assay plates were incubated at 37C and 5% CO2 for 5 h, 23 nL of compounds dissolved in DMSO, positive controls or DMSO only was transferred to the assay plate by a Pintool station (Kalypsys, San Diego, CA), followed by addition of 1 uL Chenodeoxycholic acid (50 uM, final concentration in the wells). The assay plates were incubated at 37C for 16 h. After 1 uL of LiveBLAzerTM B/G FRET substrate was added using a Bioraptr Flying Reagent Dispenser (FRD) workstation (Beckman Coulter, Indianapolis, IN), the plates were incubated at room temperature for 2 h, and fluorescence intensity was measured by an Envision plate reader (PerkinElmer, Shelton, CT).
On the % scale 0 is the no-effect control and ±100 the full control effect.

| SMILES | activity change, negative = inhibition |
| --- | --- |
| CCOC(=O)C(=O)c1csc(NC=O)n1 | 9.32% |
| O=C(O)/C=C/c1ccccc1 | -0.67% |
| CCCCC(CC)CNC(=O)CC(C)OC(=O)CCC(=O)O (stereo not given) | 7.07% |
| Cc1cccc(Nc2ccncc2S(=O)(=O)NC(=O)NC(C)C)c1 | 7.43% |
| Cc1nc(C)nc(N2C[C@@H](C)N(c3ccnc([C@@H](C)O)n3)[C@@H](C)C2)n1 | -0.23% |
| CC1CCC(C(C)(C)S)C(=O)C1 (stereo not given) | 2.78% |
| BrC/C=C/CBr | -0.017% [at 29.1 µM] |
| O=C1OC(=O)c2cc(Oc3ccc4c(c3)C(=O)OC4=O)ccc21 | -4.51% |
| CC(C)COC(=O)CCCCC(=O)OCC(C)C | 1.46% |
| CCOC(=O)CC(CC(=O)OCC)(OC(C)=O)C(=O)OCC | -4.58% |
| CCCCCCCCCCCCCCCCI | -11.3% [at 29.1 µM] |
| Nc1ccc(/C=C/c2ccc(N)cc2S(=O)(=O)O)c(S(=O)(=O)O)c1 | 3.76% [at 0.55 µM] |
| C/C=C(\C)C(=O)OCC/C=C\CC | 2.15% |
| C=C(C)C(=O)OC | 8.44% |
| O=CO | -0.433% [at 5.95 µM] |
| CCCCCCCCCCCCC1CO1 (stereo not given) | -2.32% |
| O=C(O)Cc1cccc(-c2cc(CCCCCCc3ccc(O[C@H]4O[C@H](CO)[C@@H](O)[C@H](O)[C@@H]4O)c(-c4cccc(CC(=O)O)c4)c3)ccc2O[C@H]2O[C@H](CO)[C@@H](O)[C@H](O)[C@@H]2O)c1 | -1.58% [at 0.55 µM] |
| CC(=O)OCC(=O)[C@@]1(O)[C@H](OC(C)=O)C[C@H]2[C@@H]3CCC4=CC(=O)C=C[C@]4(C)[C@@]3(F)[C@@H](O)C[C@@]21C | 4.51% |
| CCN(CC)C(=O)C1CN2CCc3cc(OC)c(OC)cc3C2CC1OC(C)=O (stereo not given) | 0.33% |
| Cc1ccc2c(c1)c1c3n2CCNC3CCC1 (stereo not given) | -4% |

| SMILES | activity change, negative = inhibition |
| --- | --- |
| Cc1cccc(NC(=S)N(C)C)c1 | -13.6% |
| CN[C@@H]1[C@H](O)[C@H](NC)[C@H]2O[C@@]3(O)C(=O)C[C@@H](C)O[C@H]3O[C@@H]2[C@H]1O | -2.94% |
| CCC(=O)c1ccc(O)cc1 | 1.68% |
| COCCOCCOCCOC | 2.9% |
| CCN(CCC#N)c1ccccc1 | -2.52% |
| CC(=O)Nc1ncc([N+](=O)[O-])s1 | -0.287% |
| O=C1NC2NC(=O)NC2N1 (stereo not given) | 1.51% |
| CCCCCC1CCCC(=O)O1 (stereo not given) | -0.116% |
| Cc1ncc([N+](=O)[O-])n1CC(O)CCl (stereo not given) | -0.88% |
| SCCSCCS | 1.08% |
| CCCCCCCCCCCCCCCC(=O)NCCO | 4.61% |
| C[C@H](CCC(=O)O)[C@H]1CC[C@H]2[C@@H]3[C@H](O)C[C@@H]4C[C@H](O)CC[C@]4(C)[C@H]3C[C@H](O)[C@]12C | 8.78% |
| CN(C1CCCCC1)S(=O)(=O)c1ccccc1N | -8.44% |
| CCc1nccnc1C | 0.31% |
| CCOc1ccc(NC(=O)OC(C)C)cc1OCC | 0.241% |
| CCN(Cc1cccc(S(=O)(=O)O)c1)c1ccccc1 | 6.98% |
| CC(C)COC(=O)/C=C/c1ccccc1 | -11.5% |
| Nc1ccc(S(=O)(=O)Nc2ccccn2)cc1 | 1.75% |
| c1ccc(CNc2ncnc3nc[nH]c23)cc1 | -0.563% |
| CCCCCCCCCCCCC | 11.4% |
